Screens from PubChem BioAssay.
DRD3 antagonist: antagonists of human D3 dopamine receptor; P35462; D3R cells, DiscoveRx beta-arrestin luminescence, antagonist mode; stronger effect = lower value; max response, negative = inhibition, %; 2.5% of 360,000 active; AID 652054; in the data active = max response below about -50%; inconclusive = no clear call, values can overlap the other calls; also: % is scaled to controls: 0 for no effect and ±100 for the full control effect
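Cells plated overnight at 1500 cells/well, then exposed to library compounds with dopamine controls for 90 minutes at 37 degrees C. DiscoveRx reagent added for 30–60 minutes at room temperature; luminescence read, quantitative HTS format.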
a7 integrin act: activates integrin-mediated alleviation for muscular dystrophy; alpha7betagal myoblasts, beta-gal FDG fluorescence, 48 h; Potency, µM (highest dose often 38.3 µM), for inactives: top-dose activation, hits mostly activators; 0.064% of 350,000 active;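 also: potency is read from the fitted curve at half-maximal effect; 100% = response of the positive control SU9516; nearly all actives have a fitted effect of over 60% in size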
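Alpha7betagal+/- myoblasts (passage 13) were plated 16-24 hr, then exposed to compounds (1:260 dilution of DMSO stock) for 48 hours at 37C. After MPER lysis, β-galactosidase reporter activity was read as FDG fluorescence (ex 480/em 540) after 30 minutes.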
DRD3 agonist: agonists of human D3 dopamine receptor; 0.58% of 410,000 active; max activation, %; P35462; AID 652048; D3R DiscoveRx beta-arrestin cells, luminescence, 90 min; in the data active = max activation above about 30%; also: 0% is about no effect
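Agonist-mode cell screen: cells plated at 1500/well and incubated overnight at 37 °C, then exposed to library compounds for 90 min at 37 °C. Detection reagent was added for 30–60 min at room temperature, and luminescence was read.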
CBFb-RUNX1 inh: CBF-beta/RUNX1 interaction disruption; Q01196+Q13951; AlphaScreen CBFb-His/RUNX1-biotin binding, biochemical; Potency, µM (doses to about 59.8 µM), inactives show at the highest dose activity, negative = inhibition, most hits filed as inhibitors; 230,000 tested, under 10 active; AID 1477; also: % of control where 0% means no effect
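Interaction loss through any mechanism counts as activity. Pre-formed complex of His-CBF-beta and biotin-RUNX1 (30 nM apiece) is incubated with compound 15 min, then with 50 ng nickel and 50 ng streptavidin beads for 90 min before AlphaScreen detection.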
MBNL1 CUG block: inhibitors of human MBNL1 binding to CUG repeat RNA. Q9NR56. Potency, µM (series often up to 57.5 µM), for the others: at the highest dose activity change, negative = inhibition, usual class: inhibitors. TR-FRET MBNL1-His/biotin-(CUG)12 binding, 665/545 ratio. 0.036% of 280,000 active; active = well fitted inhibition curve with a large enough effect in the signal ratio, with a control signal flat, not every such curve was filed as active; inconclusive = small, poorly fitted or top-dose-only effect, or effect the other way, or a change in a side signal; inactive = no such curve, though single readings can be large or run the other way; the % refers to the signal ratio; also: potency is read from the fitted curve at half-maximal effect; % is scaled to controls: 0 for no effect and ±100 for the full control effect
Target sequence (Q9NR56 whole entry, looked up): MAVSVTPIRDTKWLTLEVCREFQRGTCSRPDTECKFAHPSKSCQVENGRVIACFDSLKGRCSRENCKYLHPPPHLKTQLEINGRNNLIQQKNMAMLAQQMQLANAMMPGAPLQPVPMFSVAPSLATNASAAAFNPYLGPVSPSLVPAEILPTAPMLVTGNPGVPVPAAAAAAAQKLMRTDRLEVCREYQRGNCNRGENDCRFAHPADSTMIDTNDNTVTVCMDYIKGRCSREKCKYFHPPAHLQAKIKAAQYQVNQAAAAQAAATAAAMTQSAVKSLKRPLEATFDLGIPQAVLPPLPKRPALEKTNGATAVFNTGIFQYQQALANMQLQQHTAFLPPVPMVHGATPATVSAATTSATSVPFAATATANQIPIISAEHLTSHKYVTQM
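Compounds (final 92 nM to 58 uM) are added to His-tagged MBNL1 and biotin-(CUG)12, then terbium anti-His antibody and streptavidin-XL665 (5 nM final). After 60 min at room temperature, the 665/545 nm ratio is read.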
PTHR1 ag: agonists of human PTHR1 parathyroid hormone receptor; 0.075% of 410,000 active; Potency, µM (doses to about 115 µM), without a hit: top-dose activation, usual class: activators; Q03431; HEK293 GP2 PTHR1 cells, GloSensor cAMP luminescence, 1 h; also: potency is read from the fitted curve at half-maximal effect; nearly all actives have a fitted effect of over 55% in size
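HEK-293-derived GP2 cells expressing PTHR1 and a GloSensor cAMP reporter, 3,000/well, plated overnight, given luciferin plus IBMX (each 0.5 mM as added) for 1 h at 37 °C, then compound for 1 h at 37 °C. Luminescence was read after 15 min at room temperature.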
Numbers without * were called inactive; [ ] = remark or other dose. Most compounds without a hit are left out; they make up all but 2.8% or so of the library. Unless noted, calls follow the shape of the dose curve; as a rule, active = well fitted curve in the direction sought with a large enough effect; inconclusive = small, poorly fitted or top-dose-only effect, or another doubt; inactive = no such curve, though single readings can be large; an effect the other way counts as inactive or inconclusive.

Results for O=C(COC(=O)c1cc(Cl)nc(Cl)c1)NCc1ccc2c(c1)OCO2 ?
DRD3 antagonist: -3; a7 integrin act: -23%; DRD3 agonist: 16; PTHR1 ag: -22%

What do the screens show for `CC(C)[C@@H](C(=O)NCC1CCC(C(=O)O)CC1)n1nnc2ccccc2c1=O` (stereo partly drawn)?
DRD3 antagonist: -57*; a7 integrin act: 41%; DRD3 agonist: -4; CBFb-RUNX1 inh: 6%; MBNL1 CUG block: 13%; PTHR1 ag: 9%

What do the screens show for `Cc1ccc(NC(=O)CN2C(=O)COc3ccc(S(=O)(=O)NC4CCCC4)cc32)c(Cl)c1`?
DRD3 agonist: -7; PTHR1 ag: -13%

What do the screens show for `Cc1[nH]c2ccccc2c1CCN(Cc1cccnc1)C(=S)NC(C)(C)C`?
DRD3 antagonist: -21; a7 integrin act: -23%; DRD3 agonist: 1; MBNL1 CUG block: -5%; PTHR1 ag: inactive

How did NC(=S)c1ccc[n+]([C@@H]2O[C@@H](COP(=O)([O-])OP(=O)(O)OC[C@H]3O[C@@H](n4cnc5c(N)ncnc54)[C@H](OP(=O)(O)O)[C@H]3O)C(O)C2O)c1 (stereo partly drawn) do in these assays?
CBFb-RUNX1 inh: 9%

How did Clc1ccc(OCCOCCOc2cccc3cccnc23)c(Br)c1 do in these assays?
DRD3 antagonist: -8; a7 integrin act: 23%; DRD3 agonist: 7; CBFb-RUNX1 inh: -23%; PTHR1 ag: -17%

What do the screens show for `Cc1cc(CC(C)CC(C)(C)C)n(O)c(=O)c1` (stereo not drawn) (tested in a mixture with another compound)?
DRD3 agonist: 8

What do the screens show for `CCC(=O)Oc1ccc(NC(=O)c2ccc(S(=O)(=O)N3CCCC3)cc2)cc1`?
DRD3 antagonist: -26; a7 integrin act: 19%; DRD3 agonist: -4; PTHR1 ag: -2%

How did Cc1ccccc1CN1CCN(S(=O)(=O)c2ccc(F)cc2)CC1 do in these assays?
DRD3 antagonist: -78*; a7 integrin act: -12%; DRD3 agonist: -1; CBFb-RUNX1 inh: 7%; MBNL1 CUG block: 11%; PTHR1 ag: inactive

What do the screens show for `O=C(C1CCCN(S(=O)(=O)c2cccc3nonc23)C1)N1CCC(Cc2ccccc2)CC1` (stereo not drawn)?
DRD3 antagonist: -53*; a7 integrin act: -24%; DRD3 agonist: -1; CBFb-RUNX1 inh: 9%; MBNL1 CUG block: inconclusive; PTHR1 ag: -70%

How did COCCN(C(=O)CSc1cc(C)c2ccccc2n1)c1c(N)n(CC(C)C)c(=O)[nH]c1=O do in these assays?
DRD3 antagonist: -8; a7 integrin act: 12%; DRD3 agonist: -19; PTHR1 ag: inactive

Results for CCOc1ccccc1N(CC(=O)OC)S(C)(=O)=O ?
DRD3 antagonist: -107*; a7 integrin act: -16%; DRD3 agonist: 5; CBFb-RUNX1 inh: 18%; MBNL1 CUG block: -6%; PTHR1 ag: -20%[57.5 µM]

Results for Cc1ccc2oc(/N=C(\N)NC(=O)C(C)(C)C)nc2c1 ?
DRD3 antagonist: -52*; a7 integrin act: 34%; DRD3 agonist: -14; CBFb-RUNX1 inh: -6%; PTHR1 ag: -60%

What do the screens show for `O=C1NC[C@H](Cc2ccccc2)N(CC2CCN(CCCCc3ccccc3)CC2)C1=O`?
DRD3 antagonist: -50*; a7 integrin act: -2%; DRD3 agonist: -46; PTHR1 ag: inactive

Results for O=C(N1CCOCC1)N1c2ccccc2Sc2ccccc21 ?
DRD3 antagonist: -77*; a7 integrin act: 37%; DRD3 agonist: -6; CBFb-RUNX1 inh: 0%; MBNL1 CUG block: -5%; PTHR1 ag: -30%[57.5 µM]

Results for COc1cccc(CNC(=O)C2CCC(CNS(=O)(=O)c3ccc(Br)s3)CC2)c1 (stereo not drawn) ?
DRD3 agonist: -5; PTHR1 ag: -16%

How did Cc1ccc(CNC(=O)c2ccc([N+](=O)[O-])o2)cc1 do in these assays?
DRD3 antagonist: -20; a7 integrin act: -61%; DRD3 agonist: 4; CBFb-RUNX1 inh: 5%; MBNL1 CUG block: inconclusive; PTHR1 ag: inactive

How did COC(=O)c1ccccc1NC(=O)CSc1nc2ccsc2c(=O)n1CCC(C)C do in these assays?
DRD3 agonist: 3; PTHR1 ag: inactive

How did CCCC(=O)Nc1ccccc1NC(=O)c1ccc(OC)cc1 do in these assays?
DRD3 antagonist: 10; a7 integrin act: -4%; DRD3 agonist: 0; CBFb-RUNX1 inh: 0%; MBNL1 CUG block: -2%; PTHR1 ag: inactive

Results for O=c1c2ccccc2cnn1Cc1n[nH]c(=S)n1-c1cc(Cl)cc(Cl)c1 ?
DRD3 antagonist: -57*; a7 integrin act: 8%; DRD3 agonist: -7; CBFb-RUNX1 inh: 4%; MBNL1 CUG block: 1%; PTHR1 ag: -6%

Results for O=C(NCCCN1CCN(c2ccccc2F)CC1)c1ccc2nc(Cc3ccccc3)oc2c1 ?
DRD3 agonist: 1; PTHR1 ag: -30%

Results for O=C(C1CC(c2ccc(F)cc2)=NO1)N1CCc2ccccc2C1 (stereo not drawn) ?
DRD3 antagonist: -20; a7 integrin act: 4%; DRD3 agonist: 3; CBFb-RUNX1 inh: 4%; MBNL1 CUG block: -12%; PTHR1 ag: inactive

Results for c1ccc(-c2cnc(SCCN3CCOCC3)n2CC2CCCO2)cc1 (stereo not drawn) ?
DRD3 antagonist: -57*; a7 integrin act: -32%; DRD3 agonist: -2; CBFb-RUNX1 inh: 8%; MBNL1 CUG block: 0%; PTHR1 ag: -8%

What do the screens show for `Cc1ccc2nc(-c3ccccn3)c(Nc3ccccc3C)n2c1`?
DRD3 antagonist: -59*; a7 integrin act: -32%; DRD3 agonist: -25; MBNL1 CUG block: 23%; PTHR1 ag: -6%

What do the screens show for `CCOc1cccc(C(=O)N(Cc2ccc(C)o2)C2CCS(=O)(=O)C2)c1` (stereo not drawn)?
DRD3 agonist: -6; PTHR1 ag: -29%

Results for COc1ccc(-c2cn3c(n2)sc2cc(C(=O)Nc4cccc(SC)c4)ccc23)cc1 ?
DRD3 agonist: 77*; PTHR1 ag: inactive

What do the screens show for `COc1ccc(Br)c(Cn2c(C)c(C(=O)NCc3cccc([N+](=O)[O-])c3)sc2=O)c1`?
DRD3 antagonist: -15; DRD3 agonist: 0; PTHR1 ag: inactive

What do the screens show for `CCOc1ccc(NC(=O)c2ccc(F)cc2F)cc1`?
DRD3 antagonist: -65*; a7 integrin act: -1%; DRD3 agonist: -1; PTHR1 ag: inactive

Results for CCC(C(=O)NCCc1ccc(SC)cc1)n1nc(C)c2c(C)n(-c3ccc(C)cc3)nc2c1=O (stereo not drawn) ?
DRD3 agonist: -4; PTHR1 ag: -14%

How did Cc1ccc2nc(Nc3ccc(Br)cc3)nc(-c3ccccc3)c2c1 do in these assays?
DRD3 agonist: 1; PTHR1 ag: inactive
